Measurements reported in the supplement of paper PMC4466140.

B1: unnamed (peptide)
chain: NFLRLLIGLPSQNEL
B2: unnamed (peptide)
chain: QFDLKMPSKPIHNLK

Target: SpBzz1-D2
Test: SPOT peptide array binding signal intensity (averaged, normalized) (arbitrary units (background-subtracted, floor 0; scale differs between SH3 domains)); higher = stronger binding of the SH3 domain to the peptide
Outline: (§1)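 Binding signal refers to normalized, background-subtracted spot intensity averaged over replicates, expressed in arbitrary units that differ between domains. GST-fused SH3 domains from four yeast species were incubated at 10 μg/ml overnight at 4°C on cellulose membranes of synthetic 15-mer peptides with cysteines replaced by serines. Bound protein was detected with anti-GST antibody, an HRP anti-mouse secondary and luminol, and quantified with Genespotter.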

Row | Binder | SPOT peptide array binding signal intensity
1 | B1 | ≤ 0
2 | B2 | ≤ 0

Target: SpCyk3
Test: as above
Outline: as §1

Row | Binder | SPOT peptide array binding signal intensity
3 | B1 | 7
4 | B2 | ≤ 0

Target: SpHof1
Test: as above
Outline: as §1

Row | Binder | SPOT peptide array binding signal intensity
5 | B1 | 121
6 | B2 | 9

Target: SpHof1-2
Test: as above
Outline: as §1

Row | Binder | SPOT peptide array binding signal intensity
7 | B1 | 31.5
8 | B2 | 11.8

Target: SpHof1-3
Test: as above
Outline: as §1

Row | Binder | SPOT peptide array binding signal intensity
9 | B1 | 443
10 | B2 | ≤ 0

Target: SpHse1
Test: as above
Outline: as §1

Row | Binder | SPOT peptide array binding signal intensity
11 | B1 | 3340
12 | B2 | 136

Target: SpLsb1
Test: as above
Outline: as §1

Row | Binder | SPOT peptide array binding signal intensity
13 | B1 | ≤ 0
14 | B2 | ≤ 0

Target: SpLsb4
Test: as above
Outline: as §1

Row | Binder | SPOT peptide array binding signal intensity
15 | B1 | ≤ 0
16 | B2 | 318

Target: SpMyo1
Test: as above
Outline: as §1

Row | Binder | SPOT peptide array binding signal intensity
17 | B1 | 0.5
18 | B2 | ≤ 0

Target: SpNbp2
Test: as above
Outline: as §1

Row | Binder | SPOT peptide array binding signal intensity
19 | B1 | 52.5
20 | B2 | 74.5

Target: SpPex13
Test: as above
Outline: as §1

Row | Binder | SPOT peptide array binding signal intensity
21 | B1 | 52
22 | B2 | 1

Target: SpRvs167
Test: as above
Outline: as §1

Row | Binder | SPOT peptide array binding signal intensity
23 | B1 | 9.83
24 | B2 | ≤ 0

Target: SpSla1-D1-D2
Test: as above
Outline: as §1

Row | Binder | SPOT peptide array binding signal intensity
25 | B1 | 4
26 | B2 | 5

Target: SpSla1-D3
Test: as above
Outline: as §1

Row | Binder | SPOT peptide array binding signal intensity
27 | B1 | 8
28 | B2 | 30

Target: AgAbp1
Test: as above
Outline: as §1

Row | Binder | SPOT peptide array binding signal intensity
29 | B2 | ≤ 0

Target: AgBbc1
Test: as above
Outline: as §1

Row | Binder | SPOT peptide array binding signal intensity
30 | B2 | 0.5

Target: AgBem1-D1
Test: as above
Outline: as §1

Row | Binder | SPOT peptide array binding signal intensity
31 | B2 | 103

Target: AgBzz1-D1
Test: as above
Outline: as §1

Row | Binder | SPOT peptide array binding signal intensity
32 | B2 | 3.5

Target: AgBzz1-D2
Test: as above
Outline: as §1

Row | Binder | SPOT peptide array binding signal intensity
33 | B2 | ≤ 0

Target: AgCyk3
Test: as above
Outline: as §1

Row | Binder | SPOT peptide array binding signal intensity
34 | B2 | ≤ 0

Target: AgFus1
Test: as above
Outline: as §1

Row | Binder | SPOT peptide array binding signal intensity
35 | B2 | 48.5

Target: AgHof1
Test: as above
Outline: as §1

Row | Binder | SPOT peptide array binding signal intensity
36 | B2 | ≤ 0

Target: AgHse1
Test: as above
Outline: as §1

Row | Binder | SPOT peptide array binding signal intensity
37 | B2 | 85.5

Target: AgLsb1
Test: as above
Outline: as §1

Row | Binder | SPOT peptide array binding signal intensity
38 | B2 | ≤ 0

Target: AgLsb4
Test: as above
Outline: as §1

Row | Binder | SPOT peptide array binding signal intensity
39 | B2 | 3.5

Target: AgMyo5
Test: as above
Outline: as §1

Row | Binder | SPOT peptide array binding signal intensity
40 | B2 | ≤ 0

Target: AgNbp2
Test: as above
Outline: as §1

Row | Binder | SPOT peptide array binding signal intensity
41 | B2 | 63.5

Target: AgRvs167
Test: as above
Outline: as §1

Row | Binder | SPOT peptide array binding signal intensity
42 | B2 | 0.333

Target: AgSho1
Test: as above
Outline: as §1

Row | Binder | SPOT peptide array binding signal intensity
43 | B2 | 57

Target: AgSla1-D1-D2
Test: as above
Outline: as §1

Row | Binder | SPOT peptide array binding signal intensity
44 | B2 | ≤ 0

Target: AgSla1-D3
Test: as above
Outline: as §1

Row | Binder | SPOT peptide array binding signal intensity
45 | B2 | ≤ 0

Target: CaAbp1-D1
Test: as above
Outline: as §1

Row | Binder | SPOT peptide array binding signal intensity
46 | B2 | ≤ 0

Target: CaAbp1-D2
Test: as above
Outline: as §1

Row | Binder | SPOT peptide array binding signal intensity
47 | B2 | ≤ 0

Target: CaBbc1
Test: as above
Outline: as §1

Row | Binder | SPOT peptide array binding signal intensity
48 | B2 | 9.5

Target: CaBem1-D1
Test: as above
Outline: as §1

Row | Binder | SPOT peptide array binding signal intensity
49 | B2 | 25

Target: CaBzz1-D1
Test: as above
Outline: as §1

Row | Binder | SPOT peptide array binding signal intensity
50 | B2 | ≤ 0

Target: CaBzz1-D2
Test: as above
Outline: as §1

Row | Binder | SPOT peptide array binding signal intensity
51 | B2 | 8

Target: CaCyk3
Test: as above
Outline: as §1

Row | Binder | SPOT peptide array binding signal intensity
52 | B2 | 1.5

Target: CaFus1
Test: as above
Outline: as §1

Row | Binder | SPOT peptide array binding signal intensity
53 | B2 | 446

Target: CaHof1
Test: as above
Outline: as §1

Row | Binder | SPOT peptide array binding signal intensity
54 | B2 | ≤ 0

Target: CaHse1
Test: as above
Outline: as §1

Row | Binder | SPOT peptide array binding signal intensity
55 | B2 | 49.8

Target: CaLsb1
Test: as above
Outline: as §1

Row | Binder | SPOT peptide array binding signal intensity
56 | B2 | ≤ 0

Target: CaLsb4
Test: as above
Outline: as §1

Row | Binder | SPOT peptide array binding signal intensity
57 | B2 | 142

Target: CaMyo5
Test: as above
Outline: as §1

Row | Binder | SPOT peptide array binding signal intensity
58 | B2 | 8

Target: CaNbp2
Test: as above
Outline: as §1

Row | Binder | SPOT peptide array binding signal intensity
59 | B2 | 202

Target: CaRvs167
Test: as above
Outline: as §1

Row | Binder | SPOT peptide array binding signal intensity
60 | B2 | 1.67

Target: CaRvs167-3
Test: as above
Outline: as §1

Row | Binder | SPOT peptide array binding signal intensity
61 | B2 | ≤ 0

Target: CaSho1
Test: as above
Outline: as §1

Row | Binder | SPOT peptide array binding signal intensity
62 | B2 | 376

Target: CaSla1-D1-D2
Test: as above
Outline: as §1

Row | Binder | SPOT peptide array binding signal intensity
63 | B2 | 68

Target: CaSla1-D3
Test: as above
Outline: as §1

Row | Binder | SPOT peptide array binding signal intensity
64 | B2 | 77

Target: ScAbp1
Test: as above
Outline: as §1

Row | Binder | SPOT peptide array binding signal intensity
65 | B2 | ≤ 0

Target: ScBbc1
Test: as above
Outline: as §1

Row | Binder | SPOT peptide array binding signal intensity
66 | B2 | 0.25

Target: ScBem1-D1
Test: as above
Outline: as §1

Row | Binder | SPOT peptide array binding signal intensity
67 | B2 | ≤ 0

Target: ScBzz1-D1
Test: as above
Outline: as §1

Row | Binder | SPOT peptide array binding signal intensity
68 | B2 | ≤ 0

Target: ScBzz1-D2
Test: as above
Outline: as §1

Row | Binder | SPOT peptide array binding signal intensity
69 | B2 | 3.5

Target: ScCyk3
Test: as above
Outline: as §1

Row | Binder | SPOT peptide array binding signal intensity
70 | B2 | ≤ 0

Target: ScFus1
Test: as above
Outline: as §1

Row | Binder | SPOT peptide array binding signal intensity
71 | B2 | 70

Target: ScHof1
Test: as above
Outline: as §1

Row | Binder | SPOT peptide array binding signal intensity
72 | B2 | 0.5

Target: ScHse1
Test: as above
Outline: as §1

Row | Binder | SPOT peptide array binding signal intensity
73 | B2 | 57

Target: ScLsb1
Test: as above
Outline: as §1

Row | Binder | SPOT peptide array binding signal intensity
74 | B2 | 9

Target: ScLsb2
Test: as above
Outline: as §1

Row | Binder | SPOT peptide array binding signal intensity
75 | B2 | 1

Target: ScLsb3
Test: as above
Outline: as §1

Row | Binder | SPOT peptide array binding signal intensity
76 | B2 | 74

Target: ScLsb4
Test: as above
Outline: as §1

Row | Binder | SPOT peptide array binding signal intensity
77 | B2 | 21

Target: ScMyo3
Test: as above
Outline: as §1

Row | Binder | SPOT peptide array binding signal intensity
78 | B2 | ≤ 0

Target: ScMyo5
Test: as above
Outline: as §1

Row | Binder | SPOT peptide array binding signal intensity
79 | B2 | ≤ 0

Target: ScNbp2
Test: as above
Outline: as §1

Row | Binder | SPOT peptide array binding signal intensity
80 | B2 | 79.5

Target: ScPex13
Test: as above
Outline: as §1

Row | Binder | SPOT peptide array binding signal intensity
81 | B2 | 23.8

Target: ScRvs167
Test: as above
Outline: as §1

Row | Binder | SPOT peptide array binding signal intensity
82 | B2 | 2.83

Target: ScSho1
Test: as above
Outline: as §1

Row | Binder | SPOT peptide array binding signal intensity
83 | B2 | 198

Target: ScSla1-D1-D2
Test: as above
Outline: as §1

Row | Binder | SPOT peptide array binding signal intensity
84 | B2 | 59

Target: ScSla1-D3
Test: as above
Outline: as §1

Row | Binder | SPOT peptide array binding signal intensity
85 | B2 | 150

Target: SpAbp1-D1
Test: as above
Outline: as §1

Row | Binder | SPOT peptide array binding signal intensity
86 | B2 | 0.5

Target: SpBbc1
Test: as above
Outline: as §1

Row | Binder | SPOT peptide array binding signal intensity
87 | B2 | 1.5

Target: SpBzz1-D1
Test: as above
Outline: as §1

Row | Binder | SPOT peptide array binding signal intensity
88 | B2 | 104
